Results filed as inconclusive are left out. Entries that show only a call come without a potency. The source made the active and inactive calls. Calls follow the shape of the dose curve; as a rule, active = well fitted inhibition curve with a large enough effect; inconclusive = small, poorly fitted or top-dose-only effect; inactive = flat fitted curve, though single readings scatter.

Calcium and integrin-binding protein 1 (Homo sapiens), sequence (Q99828 whole entry, looked up): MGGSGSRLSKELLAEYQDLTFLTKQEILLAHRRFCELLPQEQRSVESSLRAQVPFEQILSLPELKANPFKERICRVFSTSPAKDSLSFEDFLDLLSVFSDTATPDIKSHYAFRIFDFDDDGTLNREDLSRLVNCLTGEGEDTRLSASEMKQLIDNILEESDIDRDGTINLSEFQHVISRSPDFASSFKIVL

The test deals with Calcium and integrin-binding protein 1 (Homo sapiens) (UniProt Q99828). In words: Primary qHTS for Identification of Calcium Integrin Binding Protein 1 (CIB1) Competitor (AID 1508620).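 Also: GST tagged CIB1 binding a fluorescein labelled alphaIIb integrin peptide tracer; top concentration of the series differs between compounds.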 To be noted: CIB1-GST / FITC-alphaIIb peptide fluorescence polarization; series mostly up to 114 µM. In outline:
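CIB1-GST (1 uM final) and compound incubated 15 min at room temperature before adding FITC-alphaIIb peptide tracer (100 nM final). Competition for binding read by fluorescence polarization (ex 480, em 540) after another 15 min at room temperature.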
As for `O=C(Nc1ccc(Cl)c(Cl)c1)Nc1nnc(Br)s1`, the Potency entry is “inactive”.

Turning to `Cc1cc(C)nc(NC(=S)N2CCN(c3nnc(C(F)(F)F)s3)CC2)c1`, the Potency entry is “inactive”.

As for `N#Cc1c(-c2cccc(C(F)(F)F)c2)no[n+]1[O-]`, the Potency result was “inactive”.

In the case of `COc1ccnc(NC(=S)N2CCN(c3cccc(C(F)(F)F)n3)CC2)c1`, the Potency entry is “inactive”.

With `O=C(C1CCN(c2nc(-c3ccc(Br)cc3)cs2)CC1)N1CCOCC1`, the Potency entry was “inactive”.

Turning to `Cc1cc(NS(=O)(=O)Cc2ccc(NC(=O)Cc3ccc(Cl)c(Cl)c3)cc2)no1`, the Potency entry was “inactive”.

Take `Cc1csc(CNc2ncnc3ccc(-c4ccc5c(ccn5C)c4)cc23)c1`: the Potency result was “inactive”.

Turning to `Oc1cc(NCc2ccc(Cl)cc2)cc2cccnc12`, the Potency entry is “inactive”.

In the case of `CCCCC(O)C(=O)Nc1cc(C(F)(F)F)ccc1Cl` (stereo not given), the Potency entry is “inactive”.

For `CC(=O)N1c2ccc(S(=O)(=O)Nc3ccc(C)c(C)c3)cc2CC1C` (stereo not given), the Potency result was “inactive”.

On to `Cc1cc(-c2nnc3n2CCCCC3)c(C)n1-c1ccc([N+](=O)[O-])cc1`, for which the Potency entry is “inactive”.

`Cc1cc2c(s1)c1cnn(Cc3ccc(C(=O)O)cc3)c(=O)c1n2C`: the Potency entry was “inactive”.

Turning to `COc1ccc(C2=Nn3c(nnc3-c3ccc(OC)cc3OC)SC2)cc1`, the Potency result is “inactive”.

Consider `N#Cc1c(-c2cc(C(F)(F)F)cc(C(F)(F)F)c2)no[n+]1[O-]`, for which the Potency entry is “inactive”.

For `COc1ccc(C2=Nn3c(nnc3-c3ccccc3C(F)(F)F)SC2)cc1OC1CCOC1` (stereo not given), the Potency result is “inactive”.

For the compound `Cc1cccc(-c2ccc3ncnc(NCc4cccc(F)c4)c3c2)c1`, the Potency result is “inactive”.

Regarding `Oc1ccc(CNc2cccc(F)c2)c2cccnc12`, the Potency result is “inactive”.

`N#Cc1cccc(-c2ccc(NC(=O)c3cccs3)cn2)c1`: the Potency result is “inactive”.

Turning to `S=C(NCCCc1cnc[nH]1)NCCN(Cc1ccc(Cl)c(Cl)c1)c1ccc(Br)cn1`, the Potency result was “inactive”.

In the case of `CCOc1ccc(C(=O)Nc2ccc(-c3nn[nH]n3)cc2)cc1[N+](=O)[O-]`, the Potency entry was “inactive”.

Turning to `C=C(C)c1cc2c(s1)c1cnn(Cc3ccccc3F)c(=O)c1n2C`, the Potency result was “inactive”.

Turning to `Cc1ccc(OCCn2c(CCNC(=O)c3ccc(Cl)cc3)nc3ccccc32)cc1`, the Potency result was “inactive”.

On to `COC(=O)c1ccccc1NC(=O)c1ccc(F)cc1F`, for which the Potency result was “inactive”.

Take `COc1cccc(NS(=O)(=O)c2ccc3c(c2)CCC(=O)N3)c1`: the Potency entry was “inactive”.

For the compound `Cc1ccnc(NC(=S)NCCNc2cccc(C(F)(F)F)c2)c1`, the Potency result was “inactive”.

Consider `CC1=C(C(=O)Nc2ccccc2Cl)C(c2ccccc2Br)N=C(Nc2nc3ccccc3o2)N1` (stereo not given), for which the Potency result is “inactive”.

On to `Cn1nnnc1Sc1ncnc2scc(-c3cccc(C(F)(F)F)c3)c12`, for which the Potency entry was “inactive”.

In the case of `Cc1nnc(-c2ccccc2)n1CCCn1ccnc1`, the Potency entry was “inactive”.

Consider `Brc1ccc(-c2csc(N3CCNCC3)n2)cc1`, for which the Potency result was “inactive”.

Turning to `O=C(CNC(=O)C1CCCC1)OC(C(=O)Nc1cc(C(F)(F)F)ccc1Cl)c1ccccc1` (stereo not given), the Potency result is “inactive”.

Take `O=C1CCCC2=C1C(c1[nH]ncc1Cl)N=C(Nc1nc3cccc(Cl)c3o1)N2` (stereo not given): the Potency entry was “inactive”.

As to `O=S(=O)(c1ccc(C(F)(F)F)cc1)N1CCN(S(=O)(=O)c2ccc3c(c2)OCCO3)CC1`, the Potency result is “inactive”.

On to `Cc1c(Cl)cccc1NS(=O)(=O)c1cc2c(cc1Cl)CCC(=O)N2`, for which the Potency entry is “inactive”.

Take `O=S1(=O)N=C(Oc2ccccc2Br)c2ccccc21`: the Potency result is “inactive”.

Regarding `Cc1cccc(-n2cnc3cc(C(=O)N4CCC(Cc5ccccc5)CC4)ccc32)c1`, the Potency result is “inactive”.

For `N#Cc1nonc1-c1ccccc1`, the Potency entry is “inactive”.

`CC(C)(C)CNc1ncnc2ccc(-c3ccc(C(=O)O)o3)cc12`: the Potency result is “inactive”.

On to `CC(C)(C)c1ccccc1Nc1nc(C#N)nc(NC2CCCC2)n1`, for which the Potency result was “inactive”.

As to `CC(C)Cc1ccc(-c2ccc(=O)n(CC(=O)NCCc3ccccc3)n2)cc1`, the Potency entry was “inactive”.

As for `COc1ccc([S+](=O)([O-])N2CCCN([S+](=O)([O-])c3ccc(OC)c(N)c3)CC2)cc1N`, the Potency result is “inactive”.

Source of the values: PubChem BioAssay (NCATS).
